Measured values: PubChem BioAssay (NCATS)
Inconclusive results are not listed. The source made the active and inactive calls. The call rests on the fitted dose curve; in most records, active means well fitted curve in the direction sought with a large enough effect; inconclusive means small, poorly fitted or top-dose-only effect, or another doubt; inactive means no such curve, though single readings can be large or run the other way. Where a SMILES comes first, the peptide text is derived from it. Bridges are numbered along the chain shown (N, C = ends). [ ]: non-standard residue; d: D form. hArg = N=C(N)NCCCC[C@H](N)C(=O)O; Mpa = O=C(O)CCS

target: Protein phosphatase 1D (Homo sapiens) (UniProt O15297); experiment: Rhodamine-PBP qHTS Assay for Modulators of WT P53-Induced Phosphatase 1 (WIP1) (AID 1347425); conditions: recombinant WIP1, Rhodamine-PBP phosphate fluorescence, real-time; series mostly up to 57.5 µM
Sequence (O15297 whole entry, looked up): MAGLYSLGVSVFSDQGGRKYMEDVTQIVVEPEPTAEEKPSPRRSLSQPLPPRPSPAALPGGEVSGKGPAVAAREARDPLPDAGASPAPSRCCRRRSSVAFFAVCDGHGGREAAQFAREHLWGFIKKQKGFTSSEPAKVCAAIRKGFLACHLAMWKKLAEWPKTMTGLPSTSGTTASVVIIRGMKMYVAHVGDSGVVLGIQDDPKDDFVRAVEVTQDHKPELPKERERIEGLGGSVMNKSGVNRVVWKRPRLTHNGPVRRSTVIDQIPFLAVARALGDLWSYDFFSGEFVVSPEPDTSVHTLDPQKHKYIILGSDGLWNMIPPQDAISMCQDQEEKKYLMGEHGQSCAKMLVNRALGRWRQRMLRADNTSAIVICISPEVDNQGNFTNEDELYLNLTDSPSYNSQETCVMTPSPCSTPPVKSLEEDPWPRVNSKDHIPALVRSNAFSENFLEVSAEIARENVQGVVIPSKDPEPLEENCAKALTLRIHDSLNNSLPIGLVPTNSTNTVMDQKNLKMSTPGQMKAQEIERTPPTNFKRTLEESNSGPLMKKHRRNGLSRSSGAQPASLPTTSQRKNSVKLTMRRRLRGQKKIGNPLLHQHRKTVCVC
Excerpt: Assay Provider (PI): Nathan Coussens Ph.D.
National Center for Advancing Translational Sciences (NCATS), Rockville, MD
National Institute of Health (NIH), Bethesda, Maryland
WT P53-Induced Phosphatase 1 (WIP1) is a member of the magnesium-dependent serine/threonine protein phosphatase (PPM) family and is induced by P53 in response to DNA damage. In several human cancers, the WIP1 protein is overexpressed, which is generally associated with a worse prognosis. Although WIP1 is an attractive therapeutic target, no potent, selective, and bioactive small-molecule modulator with favorable pharmacokinetics has been reported. Phosphatase enzymes are among the most challenging targets for small molecules because of the difficulty of achieving both modulator selectivity and bioavailability. Another major obstacle has been the availability of robust and physiologically relevant phosphatase assays that are suitable for high-throughput screening.
Here, we describe two orthogonal biochemical WIP1 activity assays that utilize phosphopeptides from native WIP1 substrates. We optimized a RapidFire MS assay to quantify the enzymatically dephosphorylated peptide reaction product in a 384-well format. Additionally, a redshifted Rhodamine-PBP fluorescence assay was optimized in a 1,536-well format to enable real-time WIP1 activity measurements through the detection of the orthogonal reaction product, Pi. We validated these two optimized assays by quantitative high-throughput screening against the National Center for Advancing Translational Sciences (NCATS) Pharmaceutical Collection and used secondary assays to confirm and evaluate inhibitors identified in the primary screen.
SEQUENCE No. (e.g., 1, 2, 3, etc.); […] (e.g., Cells, Incubation, Reagent, etc.); VALUE; DESCRIPTION
1; Reagent; 3 uL; WIP1 (6.7 nM), Rh-PBP (13.3 uM), columns 1-48
3; Library Compounds; 23 nL; NCATS Pharmaceutical Collection, column 5-48
4; Control Compounds; DMSO in column 2, GSK2830371 (57.5 uM, final) in 3-fold serial dilutions in column 3, GSK2830371 (1.15 uM, final) in column 4
5; Time; 1 hr; incubation
6; Detection; fluorescence (f0); ViewLux, excitation filter = 525 nm, emission filter = 598 nm
7; Reagent; 1 uL; VEPP-pS-QETFS (40 uM), columns 2-48
8; Detection; fluorescence (f1); ViewLux, excitation filter = 525 nm, emission filter = 598 nm
NOTES (numbers refer to sequence above)
1 & 2; Black medium binding Greiner 1536-well plates (# 789176-F); assay buffer: 50 mM Tris-HCl pH 7.5, 30 mM MgCl2, 1mM TCEP, 0.1 mM EGTA, 75 ug/mL BSA; dispensed with a BioRaptr liquid handler (Beckman Coulter).
3 & 4; Kalypsys pintool (equipped with 1536 pinhead, Wako USA) transfer. Tip wash sequence: DMSO, methanol, 3 sec vacuum dry.
5; Room temperature incubation.
7; VEPPL-pS-QETFS in assay buffer dispensed with a BioRaptr; final reaction conditions: 5 nM WIP1, 10 uM VEPPL-pS-QETFS, 10 uM Rh-PBP, 50 mM Tris-HCl pH 7.5, 30 mM MgCl2, 1 mM TCEP, 0.1 mM EGTA, 75 ug/mL BSA.
8; Measurement taken at 1 min intervals for 11 min. Delta readout = f1 - f0.

SMILES | outcome
Cc1[nH]c(C)c(Cl)c(=O)c1Cl | inactive
Cc1onc(-c2ccccc2)c1-c1ccc(S(N)(=O)=O)cc1 | inactive
Nc1ccc(S(=O)(=O)c2ccc(N)cc2)cc1 | inactive
CC(=O)N[C@@H](Cc1ccc(O)cc1)C(=O)O | inactive
Cn1c([N+](=O)[O-])cnc1COC(N)=O | inactive
CC(=O)Oc1cccc(C)c1 | inactive
NC(=O)[C@@H]1CSSCCC(=O)N[C@@H](CCCCN=C(N)N)C(=O)NCC(=O)N[C@@H](CC(=O)O)C(=O)N[C@@H](Cc2c[nH]c3ccccc23)C(=O)N2CCC[C@H]2C(=O)N1 ([Mpa][hArg]GDWPC-NH2; disulfide 1-7) | inactive
NNc1nnc(NN)c2ccccc12 | inactive
C=CCN1C[C@H](C(=O)N(CCCN(C)C)C(=O)NCC)C[C@@H]2c3cccc4[nH]cc(c34)C[C@H]21 | inactive
CN1CC(=O)NC1=N | inactive
COc1cc(O)cc(O)c1 | inactive
COc1cc(C(=O)NCCCCCC(=O)O)cc(OC)c1OC | inactive
CCCCCCCCCCCCCCCCN | inactive
O=C(NCCCN1CCOCC1)c1ccc(Cl)cc1 | inactive
O=C1c2cccc(O)c2C(=O)c2c(O)cccc21 | inactive
CC(=O)Nc1cccc(O)c1 | inactive
CC1(C)S[C@@H]2[C@H](NC(=O)C(C(=O)O)c3ccccc3)C(=O)N2[C@H]1C(=O)O (stereo not given in full) | inactive
NC(=O)N[C@@H](CCC(=O)O)C(=O)O | inactive
COc1ccccc1Oc1c(NS(=O)(=O)c2ccc(C(C)(C)C)cc2)nc(-c2ncccn2)nc1OCCO | inactive
COc1ccc(Cc2cnc(N)nc2N)cc1OC | inactive

SMILES | outcome
O=C1C(c2[nH]c3ccccc3c2O)=Nc2ccccc21 | inactive
O=c1[nH]c(=O)n([C@H]2C[C@H](O)[C@@H](CO)O2)cc1I | inactive
C[C@@H]1O[C@@H](OC[C@H]2O[C@@H](Oc3c(-c4ccc(O)c(O)c4)oc4cc(O)cc(O)c4c3=O)[C@H](O)[C@@H](O)[C@@H]2O)[C@H](O)[C@H](O)[C@H]1O | inactive
O=C(/C=C/c1ccc(O)c(O)c1)O[C@@H]1C[C@@](OC(=O)/C=C/c2ccc(O)c(O)c2)(C(=O)O)C[C@@H](O)[C@@H]1O | inactive
O=c1[nH]c(=O)c2ccccc2o1 | inactive
CCCNC(C)C(=O)Nc1c(C)csc1C(=O)OC (stereo not given) | inactive
CC[C@]12CCCN3CCc4c(n(c5ccccc45)[C@@](O)(C(=O)OC)C1)[C@@H]32 | inactive
CCCCCC(C)N (stereo not given) | inactive
CCCCOC(=O)c1ccc(N)cc1 | inactive
CO[C@@]1(NC(=O)C(C(=O)O)c2ccc(O)cc2)C(=O)N2C(C(=O)O)=C(CSc3nnnn3C)CO[C@@H]21 (stereo not given in full) | inactive
COC(=O)c1ccccc1C(=O)c1ccc(OCCN2CCCCC2)cc1 | inactive
CC1(C)S[C@@H]2[C@H](N=CN3CCCCCC3)C(=O)N2[C@H]1C(=O)O | inactive
CCN(CC)CC1CCCCN1CC(=O)N1c2ccccc2C(=O)Nc2cccnc21 (stereo not given) | inactive
OCC(O)CS (stereo not given) | inactive
O=C1c2ccccc2S(=O)(=O)N1CCCCN1CCN(c2ncccn2)CC1 | inactive
C/C=C/C(=O)N(CC)c1ccccc1C | inactive
CCCOC(=O)c1ccc(N)cc1 | inactive
CCCNC(C)(C)COC(=O)c1ccccc1 | inactive
CCOc1ccccc1O[C@H](c1ccccc1)[C@H]1CNCCO1 | inactive
CCCCC1(COC(=O)CCC(=O)O)C(=O)N(c2ccccc2)N(c2ccccc2)C1=O | inactive
